“And” between values parts separate entries of the source, which are not always exact repeats. Equal values may be shown once. The panel holds about 83,000 compounds, 20% with a hit somewhere; the sample as a whole holds those more often.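 Assay: single dose, 48 h. Readout: percent growth (0 = no net growth; negative = cell death). Active: <10.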 The source made the active and inactive calls.
Test system: HL-60(TB) leukemia
Test: NCI-60 one-dose screen, 48 h (100 = growth as untreated, 0 = no growth, -100 = all killed)
Details: 10 µM unless noted

Row | SMILES | growth
1 | COc1ccc(Cc2nn(CC(=O)N/N=C/c3ccc([N+](=O)[O-])cc3)c(=O)c3c(C)noc23)cc1 | 109% (inactive)
2 | COc1ccc(NC(=O)Cn2c(/C=C/c3cccc(OC)c3)nc3ccccc3c2=O)cc1 | 94.6% (inactive)
3 | Cc1cc(C(NC(=O)CCCCCNc2cccc3c2C(=O)N(C2CCC(=O)CC2=O)C3=O)c2cccc(N(C)C)c2)c(O)c2ncccc12 (configuration not stated) | -15.3% (active)
4 | CCCCSc1nc(Nc2ccc(S(N)(=O)=O)cc2)c(C#N)c(-c2ccc(Cl)cc2)n1 | 62.9% (inactive)
5 | O=C(COc1ccc(NC(=O)Nc2ccc(Cl)c(Cl)c2)cc1)N=Nc1c(O)[nH]c2ccc(Br)cc12 | -27.2% (active)
6 | O=C1Nc2ccc(Cl)cc2/C1=C/c1ccc(OCc2ccccn2)cc1 | 85% (inactive)
7 | COc1ccc2[nH]c(O)c(N=NC(=O)c3ccc4nc(-c5ccc(Cl)cc5)[nH]c4c3)c2c1 | 88.5% (inactive)
8 | CC(C)CSc1nc(NCCc2c[nH]c3ccccc23)c(C#N)c(-c2ccc(F)cc2)n1 | 49.7% (inactive)
9 | CC1(c2ccccc2)NC(=O)N(CC(=O)Nc2ccc(C(=O)/C=C/c3ccc(Cl)cc3)cc2)C1=O (configuration not stated) | -27.7% (active)
10 | O=C1C=CC(=CC=C2N(Cc3ccc4ccccc4c3)c3ccccc3N2Cc2ccc3ccccc3c2)C=C1 | -26.5% (active) and -21.5% (active)
11 | O=C(Nc1ccc(I)cc1)Nc1nc2ccc([N+](=O)[O-])cc2s1 | -37.3% (active)
12 | CN1CCN(/C(=N\c2sc(-c3ccccc3)nc2-c2ccccc2)c2ccccc2)CC1 | 62.9% (inactive)
